Compound activity as filed in PubChem BioAssay.
The list is not random: actives were taken first. Their share in the collection is about 2.9%.
HEK293 viab: cell viability loss counter-screen; AID 1671193; 150,000 tested, 0.12% active; Potency, µM (top dose mostly 57.1 µM), for inactives: top-dose activity change, negative = cytotoxicity, most hits filed as cytotoxic; HEK-293-SNCA-luc viability, GF-AFC fluorescence, 24 h;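 further: potency means the concentration at half of the fitted maximal effect; 0% = DMSO-treated cells and -100% = medium-only wells without cells; nearly all actives have a fitted effect of over 30% in size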
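HEK-293-SNCA-luc cells (1500/well) plated 24 h, then exposed 24 h to a dilution series; GF-AFC added 30 min at 37C, fluorescence 405/540 nm; normalised to medium-only and DMSO wells, Hill fit.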
KDM5B inhibitor: KDM5B demethylase inhibition | KDM5B demethylase, FDH-coupled NADH fluorescence (FDH is formaldehyde dehydrogenase) | Potency, µM (series often up to 57.7 µM), actives largely listed as inhibitors | 220,000 tested, 2.6% active | AID 1347165; further: potency means the concentration at half of the fitted maximal effect; 0% is about no effect; nearly all actives have a fitted effect of over 70% in size
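Coupled FDH/NAD⁺ fluorescence readout. KDM5BΔAP 200 nM final; compound titration, 10 min RT preincubation; substrate mix 12.5 µM H3K4me3, 25 µM 2-OG, 50 µM Fe(II), 100 µM ascorbate, 0.25 mM NAD⁺, 0.25 U/mL FDH; ΔRFU over 30 min.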
SNCA expr inh: SNCA gene expression inhibition | HEK-293 SNCA-luciferase knock-in, luminescence, 24 h | Potency, µM (titrated, usually from 57.2 µM), for the others: at the highest dose activity change, negative = inhibition, hits mostly inhibitors | 140,000 tested, 0.17% active | AID 1671194;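 further: potency means the concentration at half of the fitted maximal effect; plate controls were DMSO cells for no effect and cell-free wells for full effect; nearly all actives have a fitted effect of over 45% in size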
IP6K1 inhibitor: inhibitors of human IP6K1 | activity change, % (series mostly up to about 58 µM) | 140,000 tested, 0.81% active | IP6K1 kinase, ADP-Glo luminescence, 2 h; hits give low values; in the data active means activity change below about -25%; further: on the % scale 0 is the no-effect control and ±100 the full control effect
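ADP-Glo luminescence measures ADP made by human IP6K1 during a 2 h RT reaction with ATP/IP6 (mix at 1.3 mM/130 uM); top library doses 57.5 and 19.1 uM final.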
Numbers without * were called inactive; i = inactive; ? = inconclusive; nt = no result given; ! = a repeat was not active; [ ] = remark or other dose. Unless noted, the call rests on the fitted dose curve; in most records, active means well fitted curve in the direction sought with a large enough effect; inconclusive means small, poorly fitted or top-dose-only effect, or another doubt; inactive means no such curve, though single readings can be large; an effect the other way counts as inactive or inconclusive.

SMILES	HEK293 viab	KDM5B inhibitor	SNCA expr inh	IP6K1 inhibitor
O=C(C1CCN(Cc2ccccc2-c2ccccc2F)CC1)N1CCN(Cc2ccccc2)CC1	nt	nt	nt	12
Cc1cc(NC(=O)Cn2ccn3nc4c(c3c2=O)CCCC4)no1	9%	25µM*	26%	0
O=C(O)CC1(O)C(=O)Nc2cc(Br)ccc21 (centres undefined)	nt	i	nt	nt
COc1ccc2c(CN3CCN(c4ccc(F)cc4)CC3)cc(=O)oc2c1	nt	i	nt	nt
NC(=O)Cn1ccc2cc(OCC3CCN(C(=O)CCc4ccccc4)CC3)cnc21	-10%[87.6 µM]	32µM*	-15%[87.6 µM]	-9
CCOc1nccnc1NC1CCN(C(=O)NC)CC1	3%	28µM*	-22%	5
Cn1c(Sc2ncnc3scc(-c4ccccc4)c23)nnc1C(F)(F)F	nt	i	nt	nt
Cc1ccc(C(=O)NC(CN(C)C)c2ccccc2)cc1F (centres undefined)	nt	i	nt	nt
O=C(c1ccc2nc[nH]c2c1)N1CCCC2(C1)Nc1cccnc1NC2=NC1CCCC1 (centres undefined)	?	28µM*	1%	-8
O=C(c1ccc2oc(-c3ccncc3Cl)nc2c1)N1CCCCC1	13%[12.5 µM]	nt	28%[87.6 µM]	1
COc1ccc(-c2ccnc3nc(C(C)C)nn23)cc1	-9%	25µM*	-19%	-3
O=C(Nc1cc2ccc(O)cc2oc1=O)c1ccc(F)cc1	0%	i	2µM*	-13
CC(CC#N)N1CCN(c2ncccn2)CC1 (centres undefined)	nt	i	nt	nt
CN1CCNc2cc(-c3ccc(N4CCOCC4)cc3)ncc2C1	-12%[87.6 µM]	28µM*	32%[87.6 µM]	-13
Cc1ccc2nc(-c3ccsc3)c(Nc3ccc(C(C)C)cc3)n2c1	4%	i	4%	22
COc1ccc(/C=C/C(=O)c2ccc(O)c(CCCl)c2)cc1C	nt	i	nt	nt
O=C1c2cnc(-c3ccsc3)nc2OCCN1c1cccc(C(F)(F)F)c1	-19%[87.6 µM]	i	72%[87.6 µM]	-8
CN(C)C[C@@H]1CN(Cc2ccccn2)C[C@H]1NC(=O)c1ccc(Cl)cc1	2%	i	-4%	19
CCc1noc(-c2cccn3c(CNC(=O)Cc4ccccc4Cl)nnc23)n1	-16%	20µM*	8%	14
O=C(C1CCCN(c2nccc(Nc3ccccc3F)n2)C1)N1CCCC1 (centres undefined)	-19%[12.5 µM]	nt	-29%	6
CN(C)C(=O)c1ccc2ccnn2c1	7%[87.6 µM]	32µM*	2%[87.6 µM]	6
COc1ccc(-c2ccc3nnc(CNC(=O)c4cccc(C#N)c4)n3n2)cc1	-8%	28µM*	7%	15
CN1CCN(S(=O)(=O)c2cc(Br)cc(C(=O)O)c2)CC1	-2%	i	1%	15
COc1ccc(-c2[nH]nc3ncc(-c4ccccc4OC)nc23)c(C)c1	9%[87.6 µM]	?	15%[87.6 µM]	13
O=C(Nc1nccs1)c1ccc2c(c1)OCCN(c1ccccc1)C2	6%[87.6 µM]	?	24%[87.6 µM]	-6
SMILES	HEK293 viab	KDM5B inhibitor	SNCA expr inh	IP6K1 inhibitor
O=S(=O)(c1ccc(-c2cnc(C3CC3)o2)cc1)N1CCN(c2ccc(F)cc2)CC1	-6%	i	-17%	8
Cn1ncc(CN2CCc3nc(-c4ccc(F)cc4F)[nH]c3C2)c1C1CC1	1%	25µM*	15%	2
CC(C)c1noc(-c2cccn3c(CNC(=O)c4ccncc4)nnc23)n1	-8%	?	6%	5
CCc1nc2c(NC(=O)c3ccc(F)c(Cl)c3)cccn2n1	-1%	25µM*	18%	14
CCCCCCNC(=O)Cc1csc2nc(C)c(-c3cc(C)n(-c4ccccc4OC)n3)c(=O)n12	-17%	28µM*	3%	2
CSc1ccc(-c2cccc(CN3CCC(N[S+](C)(=O)[O-])CC3)c2)cc1	nt	nt	nt	5
O=C1CC(c2noc(-c3ccc4c(c3)OCO4)n2)CN1c1ccc(F)cc1 (centres undefined)	?	28µM*	3%	-7
COc1ccc(-c2cc(C(=O)NCc3ccnc(N)c3)c3c(c2)ncn3C)cc1	-6%[87.6 µM]	40µM*	8%[87.6 µM]	1
COc1cccc(-c2ccc(CN3CCCC(NC(=O)c4ccncc4)C3)cc2)c1 (centres undefined)	-8%	nt	6%	-3
O=C(CN1CCOCC1)NCc1ccc(F)cc1	nt	i	nt	nt
CC(C)Nc1ncnc2c1CN(C1CCCNC1)C(=O)CN2C (centres undefined)	5%	63µM*	3%	-2
